Results reported in PubChem BioAssay (NCATS).
Records with an inconclusive call do not appear. Calls of active or inactive are those of the source. Unless noted, the call rests on the fitted dose curve; in most records, active means well fitted curve in the direction sought with a large enough effect; inconclusive means small, poorly fitted or top-dose-only effect, or another doubt; inactive means no such curve, though single readings can be large; an effect the other way counts as inactive or inconclusive.

Key:
[1] = HPAF-II 24hr Apoptosis Induction qHTS against the NCATS CANVASS Library (AID 1347356); further: 0% is about no effect
Outline: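 Luminescent caspase-3/7 signal (DEVD substrate, Caspase-Glo) served as read-out, taken 15 min after reagent addition to HPAF-II cells exposed 24 h to compounds.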

[2] = HEK293 18hr Apoptosis Induction qHTS against the NCATS CANVASS Library (AID 1347357); further: 0% is about no effect
Outline: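 Natural products applied to HEK293 for 18 hr; Caspase-Glo 3/7 readout.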

[3] = HPAF-II 12hr Apoptosis Induction qHTS against the NCATS CANVASS Library (AID 1347358); further: 0% is about no effect
Outline: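 500 HPAF-II cells/well; cmpds 11-pt; 12 hr, 37 degrees C/5% CO2; Caspase-Glo 3/7 added, 15 min RT dark; luminescence read. Doxorubicin titration as control.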

[4] = HEK293 24hr Apoptosis Induction qHTS against the NCATS CANVASS Library (AID 1347359); further: 0% is about no effect
Outline: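 HEK293 cells (500/well, DMEM + 10% FBS) were exposed to compounds in an 11-point series for 24 hours at 37 degrees C, then caspase-3/7 activity was read by Caspase-Glo DEVD luciferase luminescence after 15 min.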

[5] = HPAF-II 18hr Apoptosis Induction qHTS against the NCATS CANVASS Library (AID 1347360); further: 0% is about no effect
Outline: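 Luminescent DEVD-substrate signal, proportional to caspase activity, is measured in HPAF-II cells after 18-hour treatment across a concentration series; doxorubicin serves as control.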

[6] = HEK293 12hr Apoptosis Induction qHTS against the NCATS CANVASS Library (AID 1347361); further: 0% is about no effect
Outline: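 Luminescent caspase-3/7 signal, proportional to enzyme activity, was recorded from HEK293 cultures in DMEM + 10% FBS treated for 12 hours with titrated natural products (11 points). Doxorubicin (0.1nM - 4uM) served as control.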

[7] = target: Luciferin 4-monooxygenase (Photinus pyralis) (UniProt P08659); test: Firefly luciferase counterscreen qHTS: Assay Interference Panel against the NCATS CANVASS Library (AID 1347363); further: 0% is about no effect
Luciferin 4-monooxygenase (Photinus pyralis), sequence (P08659 whole entry, looked up): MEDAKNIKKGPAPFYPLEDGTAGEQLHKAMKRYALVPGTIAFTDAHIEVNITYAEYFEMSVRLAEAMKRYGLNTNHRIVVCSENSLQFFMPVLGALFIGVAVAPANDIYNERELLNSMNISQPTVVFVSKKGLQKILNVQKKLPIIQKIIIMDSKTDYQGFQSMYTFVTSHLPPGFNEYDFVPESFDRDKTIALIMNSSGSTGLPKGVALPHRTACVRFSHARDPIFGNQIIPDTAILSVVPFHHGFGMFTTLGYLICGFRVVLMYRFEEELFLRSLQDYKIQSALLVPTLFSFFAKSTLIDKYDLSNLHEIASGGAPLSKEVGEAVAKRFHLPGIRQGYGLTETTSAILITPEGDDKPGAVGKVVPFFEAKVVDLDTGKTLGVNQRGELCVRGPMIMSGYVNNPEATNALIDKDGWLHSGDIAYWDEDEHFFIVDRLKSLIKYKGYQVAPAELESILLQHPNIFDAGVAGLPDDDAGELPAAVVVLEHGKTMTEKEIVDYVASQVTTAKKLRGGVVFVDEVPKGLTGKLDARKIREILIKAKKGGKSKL
Outline: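 Purified P. pyralis luciferase was added to compounds (11-point series) preincubated 15 min at room temperature with substrate containing 0.013 mM D-luciferin and 0.013 mM ATP; luminescence was read after 5 min.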

[8] = qHTS for ATAD5 Agonist screened against the NCATS CANVASS Library (AID 1347367);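 further: luciferase reporter driven by ATAD5 which rises upon DNA damage; 0% is about no effect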
Outline: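 Genotoxicity was scored as increased ATAD5-luciferase luminescence in HEK293T after 16hr of exposure, with cell viability measured by fluorescence beforehand in the same well.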

[9] = target: Nuclear receptor subfamily 1 group I member 3 (Homo sapiens) (UniProt Q14994); test: qHTS for Constitutive Androstane Receptor (CAR) Antagonist screened against the NCATS CANVASS Library (AID 1347372); further: potency means the concentration at half of the fitted maximal effect;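 on activity change, negative = inhibition: cells stimulated with 50 nM CITCO agonist so inhibition reflects antagonism; on the % scale 0 is the no-effect control and ±100 the full control effect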
Nuclear receptor subfamily 1 group I member 3 (Homo sapiens), sequence (Q14994 whole entry, looked up): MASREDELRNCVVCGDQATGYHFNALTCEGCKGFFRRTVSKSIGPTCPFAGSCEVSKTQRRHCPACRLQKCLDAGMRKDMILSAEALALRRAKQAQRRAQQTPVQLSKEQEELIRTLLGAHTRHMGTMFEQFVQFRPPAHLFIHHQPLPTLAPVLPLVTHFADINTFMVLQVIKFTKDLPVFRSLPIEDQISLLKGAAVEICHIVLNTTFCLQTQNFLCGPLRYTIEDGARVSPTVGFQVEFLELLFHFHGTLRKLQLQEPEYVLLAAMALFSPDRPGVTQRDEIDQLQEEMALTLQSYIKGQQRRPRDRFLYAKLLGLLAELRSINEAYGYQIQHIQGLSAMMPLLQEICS
Outline: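 HepG2 cells stably carrying hCAR and a CYP2B6-2.2kb luciferase reporter were exposed to compounds plus 50 nM CITCO for 24hr at 37C. CAR activity was read by ONE-Glo luminescence, with viability measured first by CellTiter-Fluor.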

[10] = 10-beta competent E. coli microbial cell viability qHTS against the NCATS CANVASS Library (AID 1347376); further: 0% is about no effect
Outline: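 E. coli 10-beta, 0.2 OD; cpds 11-pt; o/n 37C, 5% CO2; BacTiter-Glo 20 min RT; luminescence (ATP) = viable cells. Daunomycin ctrl.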

[11] = Inflammasome Signaling qHTS Counterscreen: IL-1-beta AlphaLISA counterscreen against the NCATS CANVASS Library (AID 1347381);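 further: cell-free check with purified IL-1β in medium and no THP-1 cells; 0% is about no effect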
Outline: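 Cell-free interference check: compounds added to medium spiked with 4 pg purified IL-1β. Anti-IL-1β acceptor beads (6 ug/mL) with 0.6 nM biotinylated antibody added for 1 h at RT, then streptavidin donor beads (24 ug/mL) for 30 min in the dark. AlphaLISA read at 680/615 nm.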

[12] = Cytotoxicity qHTS for assessment of Hepg2 cells membrane integrity screened against the NCATS CANVASS Library (AID 1347387)
Outline: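 qHTS, 11-pt conc. series, 0.59 nM - 46 uM final; HepG2 2000 cells/well, overnight attachment; 5 hr compound exposure 37C/5% CO2; CytoTox-ONE, 10 min RT; fluorescence ex560/em590 = LDH from damaged membranes.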

[13] = qHTS for activators of dead-cell proteases activity screened against the NCATS CANVASS Library (AID 1347392);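 further: luminescence from protease leaking out of membrane-damaged cells cleaving impermeant substrate; 0% is about no effect; rising signal means more cytotoxicity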
Outline: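 HepG2 cells (2000/well) attached 18 h at 37C, then exposed 5 h to compounds (11-point qHTS). Dead-cell protease activity read as luminescence from cell-impermeant AAF-aminoluciferin substrate after 15 min at room temperature.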

[14] = qHTS to identify inhibitors of the type 1 interferon - major histocompatibility complex class I in skeletal muscle: primary screen against the NCATS Mechanism Interrogation Plate v5.0 (MIPE) Libary (AID 1347411); further: nearly all actives have a fitted effect of over 65% in size; further: potency means the concentration at half of the fitted maximal effect;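 on activity change, negative = inhibition: plate controls were vehicle for no effect and reference inhibitor for full effect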
Outline: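 Luminescence from HiBiT-tagged endogenous HLA-B*08:01 served as the MHC class I read-out. CRISPR-engineered C25cl48 human myoblasts received 4.0 ng/ml IFN-beta plus compound for 24 hrs, with an 11-point, 1:3 series topping at 46 uM final.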

[15] = Primary qHTS for inhibitors of nuclear receptor binding SET domain protein 2 (NSD2) in an isogenic RCH-ACV NSD2 p.E1099K mutant (9B) (AID 1645876); further: nearly all actives have a fitted effect of over 70% in size; further: potency means the concentration at half of the fitted maximal effect
[16] = Primary qHTS for inhibitors of nuclear receptor binding SET domain protein 2 (NSD2) in an RCH-ACV wild type WT cells (2C) (AID 1645877); further: nearly all actives have a fitted effect of over 70% in size; further: potency means the concentration at half of the fitted maximal effect
[17] = target: Glutathione peroxidase 1 (Homo sapiens) (UniProt P07203); test: Primary qHTS Assay for Inhibitors of Recombinant Selenoprotein Glutathione Peroxidase 1 (GPX1) (AID 1845191); further: nearly all actives have a fitted effect of over 65% in size
Glutathione peroxidase 1 (Homo sapiens), sequence (P07203 whole entry, looked up): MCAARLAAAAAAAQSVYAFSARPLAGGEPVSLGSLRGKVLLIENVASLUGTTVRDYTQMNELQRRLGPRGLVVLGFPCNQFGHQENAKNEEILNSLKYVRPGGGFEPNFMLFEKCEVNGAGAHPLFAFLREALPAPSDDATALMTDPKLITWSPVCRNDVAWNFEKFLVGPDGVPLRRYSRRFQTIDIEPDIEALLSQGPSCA
Outline: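 Recombinant GPX1 (10 nM final) was preincubated with compound for 30 min at room temperature, then reacted with 1 mM GSH, 0.5 mM CHP, 0.5 mM NADPH and 100 nM glutathione reductase; NADPH fluorescence (340/450 nm) was read at 0 and 15 min.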

[18] = target: Phospholipid hydroperoxide glutathione peroxidase GPX4 (Homo sapiens) (UniProt P36969); test: Primary qHTS Assay for Inhibitors of Recombinant Selenoprotein Glutathione Peroxidase 4 (GPX4) (AID 1845192); conditions: outcome: dose series up to 50 µM unless noted; further: on the % scale 0 is the no-effect control and ±100 the full control effect; nearly all actives have a fitted effect of over 65% in size
Phospholipid hydroperoxide glutathione peroxidase GPX4 (Homo sapiens), sequence (P36969 whole entry, looked up): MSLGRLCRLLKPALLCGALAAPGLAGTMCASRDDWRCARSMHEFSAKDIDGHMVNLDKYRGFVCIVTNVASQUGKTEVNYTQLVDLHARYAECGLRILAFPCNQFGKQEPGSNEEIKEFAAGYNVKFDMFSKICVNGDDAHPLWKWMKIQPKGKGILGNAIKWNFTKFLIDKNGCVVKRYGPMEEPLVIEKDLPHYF
Outline: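 GR-coupled readout: 100 nM GR, 1 mM GSH, 0.5 mM NADPH; NADPH fluorescence (ex 340/em 450 nm) read at t=0 and after 15 min RT. GPX4 200 nM, preincubated 30 min with compound; substrate 0.5 mM CHP.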

[19] = qHTS drug screen for cell cycle checkpoint inhibitors in PARPi-resistant BRCA-mutant ovarian cancer cell lines. (AID 1963452; calls by dose curve); conditions: PEO1/OlaR viability, CellTiter-Glo luminescence, 96 h, stronger effect = lower value
Outline: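 PEO1, PEO4 and PEO1/OlaR ovarian cancer cells, 600 per well, exposed 96 h at 37C to a dilution series. Viability read by CellTiter-Glo luminescence, normalized to DMSO and empty wells; activity summarized as Z-AUC.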

[20] = qHTS assay to identify inhibitors of the type 1 interferon - major histocompatibility complex class I in skeletal muscle: Counter screen cell viability and HiBit confirmation (AID 1347412); conditions: iHSKM muscle cells + IFN-b, HiBiT or CellTiter-Glo, 24 h; for Potency: HiBiT; for activity change, negative = inhibition: Viability, at 45.9 µM (top of the series); further: potency means the concentration at half of the fitted maximal effect; on activity change, negative = inhibition: on the % scale 0 is the no-effect control and ±100 the full control effect; on all read-outs here: nearly all actives have a fitted effect of over 60% in size
Outline: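 Human myoblast knock-in line, 4.0 ng/ml IFN-beta stimulation, 24 h compound treatment. Endpoints: HiBiT lytic luminescence (HLA-B level) and CellTiter Glo (ATP). Dosing 12 concentrations, 3-fold steps, 46 uM highest final.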

[21] = measured here: PEO1 parental Z-AUC

O=C1CCC(=O)N(O)CCCCCNC(=O)CCC(=O)N(O)CCCCCNC(=O)CCC(=O)N(O)CCCCCN1
inactive: outcome [1] | Potency [2] | Potency [3] | Potency [4] | Potency [5] | outcome [6] | Potency [7] | Potency [8] | Potency [9] | outcome [10] | outcome [11] | outcome [12] | Potency [13]

CC1=C[C@H]2[C@H]3C(=O)C(c4ccc(O)cc4)=C[C@@]3(c3ccc(O)cc3)[C@@H]1C(=O)[C@]2(C)O
active: Potency [9] 933 nM
inactive: outcome [1] | Potency [2] | Potency [3] | Potency [4] | Potency [5] | outcome [6] | Potency [7] | Potency [8] | outcome [10] | outcome [11] | outcome [12] | Potency [13]

C/C=C1/C2=CCCN3C(=O)O[C@H]([C@H]1O)[C@H]23
inactive: outcome [1] | Potency [2] | Potency [3] | Potency [4] | Potency [5] | outcome [6] | Potency [7] | Potency [8] | outcome [11] | outcome [12] | Potency [13]

C[C@H](CCC(O)C(C)(O)CO)[C@@]1(O)CC[C@@]2(C)C3=C(CC[C@@]21C)[C@@]1(C)CCC(OC(=O)CCC(=O)O)C(C)(C)[C@@H]1CC3 (stereo partly drawn)
inactive: outcome [1] | Potency [2] | Potency [4] | Potency [5] | outcome [6] | Potency [7] | Potency [8] | Potency [9] | outcome [10] | outcome [11] | outcome [12] | Potency [13]

C=C1C[C@H]2O[C@@H]3[C@@H]4[C@H](CC[C@@](C)(O)[C@@H]42)[C@H](C)COC3(C)[C@@H](OC(=O)CCCCCCC)C[C@H]1O (stereo partly drawn)
inactive: outcome [1] | Potency [2] | Potency [3] | Potency [4] | Potency [5] | outcome [6] | Potency [7] | Potency [8] | Potency [9] | outcome [10] | outcome [11] | outcome [12] | Potency [13]

CC(C)c1c(-c2ccccc2)nc2c(C#N)c[nH]n2c1=O
0.594: Z-AUC [19, 21]
inactive: Potency [15] | Potency [16] | Potency [17] | Potency [18] | Z-AUC [19] 1.36 | activity change, negative = inhibition [20] -0.422%
active: Potency [14] 5230 nM | Potency [20] 3940 nM
0.731: Z-AUC ([19]; measured here: PEO4 Z-AUC)

C=C1C[C@H]2O[C@@H]3[C@@H]4[C@H](CC[C@@](C)(O)[C@@H]42)[C@H](C)COC3(C)[C@@H](OC(=O)CCCCCCC)CC1=O (stereo partly drawn)
inactive: outcome [1] | Potency [3] | Potency [4] | Potency [5] | Potency [7] | Potency [8] | Potency [9] | outcome [10] | outcome [11] | outcome [12] | Potency [13]

C[C@H]1CCC2(OC1)O[C@H]1C[C@H]3[C@@H]4CC(=O)[C@]5(O)C[C@H](O)CC[C@@]5(C)[C@H]4CC[C@@]3(C)[C@H]1[C@H]2C (stereo partly drawn)
inactive: outcome [1] | Potency [2] | Potency [3] | Potency [4] | Potency [5] | outcome [6] | Potency [7] | Potency [8] | Potency [9] | outcome [10] | outcome [11] | outcome [12] | Potency [13]

OC1CCC(Oc2cccc3cnc(Nc4ccc5nc[nH]c5c4)nc23)CC1 (stereo not drawn)
-1.54: Z-AUC [19, 21]
inactive: Potency [17] | Potency [18] | Z-AUC [19] -1.25 | activity change, negative = inhibition [20] 9.5%
active: Potency [14] 523 nM | Potency [15] 590 nM | Potency [16] 468 nM | Potency [20] 557 nM
-0.421: Z-AUC ([19]; measured here: PEO4 Z-AUC)

C/C(=C\[C@H](C)C(=O)/C=C/CC1CC(=O)NC(=O)C1)[C@@H]1OC(=O)CCCC/C=C/[C@H](O)[C@@H](O)[C@@H]1C
inactive: outcome [1] | Potency [2] | Potency [3] | Potency [4] | Potency [5] | outcome [6] | Potency [7] | Potency [8] | Potency [9] | outcome [10] | outcome [11] | outcome [12] | Potency [13]

O=C(/C=C/C#Cc1cccc(NS(=O)(=O)c2ccccc2)c1)NO
active: Potency [14] 2550 nM | Potency [15] 456 nM | Potency [16] 574 nM | Potency [20] 6250 nM
-0.336: Z-AUC [19, 21]
inactive: Potency [17] | Potency [18] | Z-AUC [19] -0.732 | activity change, negative = inhibition [20] -1.87%
-0.647: Z-AUC ([19]; measured here: PEO4 Z-AUC)

C[C@H](NC(=O)/C(C#N)=C/c1cccc(Br)n1)c1ccccc1
-0.139: Z-AUC [19, 21]
-0.487: Z-AUC ([19]; measured here: PEO4 Z-AUC)
inactive: Potency [17] | Potency [18] | Z-AUC [19] 0.178 | activity change, negative = inhibition [20] 17%
active: Potency [14] 10400 nM | Potency [15] 14800 nM | Potency [16] 14800 nM | Potency [20] 7010 nM

CN1CCc2cc3c(c4c2C1(C)C(=O)c1cc(O)ccc1-4)OCO3 (stereo not drawn)
inactive: outcome [1] | Potency [2] | Potency [3] | Potency [4] | Potency [5] | outcome [6] | Potency [7] | Potency [8] | Potency [9] | outcome [10] | outcome [11] | outcome [12] | Potency [13]

CN[C@@H](C)C(=O)N[C@@H]1C(=O)N(Cc2c(C)ccc3ccccc23)c2ccc(C#N)cc2N(C(C)=O)[C@H]1C
inactive: Potency [14]

C/C=C/c1cc2c(c(=O)o1)C(=O)[C@@H](O)[C@H](C)O2
inactive: outcome [1] | Potency [3] | Potency [4] | Potency [5] | Potency [7] | Potency [8] | outcome [10] | outcome [11] | outcome [12] | Potency [13]
